Fam108B inh = blocks mouse Fam108B hydrolase in RBBP9 counter-screen; inhibition, % at 9.51 µM; 0.33% of 300,000 active; recombinant Fam108B, FP-Rh probe fluorescence polarization;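 active = inhibition above the screen mean inhibition plus 3 SD, computed separately per campaign, cut at about 18% in these data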;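 also: inhibitors lower polarization as less probe binds the enzyme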
LYPLA1 counter = blocks human lysophospholipase 1, a PME1 counter-screen | AID 2174 | 0.16% of 320,000 active | recombinant LYPLA1, FP-Rh probe fluorescence polarization | inhibition, % at 5.9 µM;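 active = inhibition above the mean of all tested compounds plus 3 SD, set per campaign, cut at about 14% in these data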;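 also: inhibitors block serine hydrolase probe labeling of LYPLA1 so polarization falls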
Target sequence (O75608 whole entry, looked up): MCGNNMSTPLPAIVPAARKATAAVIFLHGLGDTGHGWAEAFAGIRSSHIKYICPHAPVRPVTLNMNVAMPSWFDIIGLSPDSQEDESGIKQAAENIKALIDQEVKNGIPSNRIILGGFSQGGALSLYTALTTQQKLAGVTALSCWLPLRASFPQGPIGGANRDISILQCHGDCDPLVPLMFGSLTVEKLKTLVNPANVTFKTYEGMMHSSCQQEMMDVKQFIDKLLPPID
PME-1 inh = PME-1 (human) inhibition. recombinant PME-1, FP-Rh probe fluorescence polarization. AID 2130. inhibition, % at 5.9 µM. 0.53% of 320,000 active. Q9Y570;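 active = inhibition above the campaign mean of all compounds plus 3 SD, cut at about 26% in these data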;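 also: competitive labeling of PME-1 active site by serine hydrolase directed probe; inhibitors block probe labeling so polarization falls and inhibition rises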
LYPLA2 inh = LYPLA2 (human) inhibition in PME1 counter-screen. recombinant LYPLA2, FP-Rh probe fluorescence polarization. inhibition, % at 5.9 µM. 0.38% of 320,000 active;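 active = inhibition above the screen-wide mean plus 3 SD, limit set per campaign, cut at about 26% in these data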
GSTO1 inh = counter-screen for RBBP9 inhibitors: inhibitors of human GSTO1; P78417; recombinant GSTO1, activity-based probe fluorescence polarization; inhibition, % at 5.96 µM; 1.1% of 300,000 active;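 active = inhibition above the campaign mean inhibition plus 3 SD, cut at about 35% in these data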
Target sequence (P78417 whole entry, looked up): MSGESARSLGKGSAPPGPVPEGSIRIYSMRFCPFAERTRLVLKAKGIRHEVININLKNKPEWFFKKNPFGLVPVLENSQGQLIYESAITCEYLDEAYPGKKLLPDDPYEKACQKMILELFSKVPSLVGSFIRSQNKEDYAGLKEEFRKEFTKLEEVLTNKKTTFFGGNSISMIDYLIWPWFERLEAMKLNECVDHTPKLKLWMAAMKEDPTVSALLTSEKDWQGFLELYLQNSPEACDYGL
PAD4 FP inh = PAD4 (human) enzyme inhibition | recombinant PAD4, RCA probe fluorescence polarization | inhibition, % at 6.36 µM | 0.41% of 330,000 active | AID 485272;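 active = percent inhibition above a cutoff equal to the mean of all tested compounds plus 3 SD, cut at about 15% in these data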
LYPLA2 confirm = counter-screen for PME1 inhibitors: confirmation of human LYPLA2 inhibitors; shares compounds with LYPLA2 inh; recombinant LYPLA2, FP-Rh probe fluorescence polarization; inhibition, % at 5.9 µM; 72% of 1,100 active;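 active = mean inhibition across replicates above the hit cutoff set in the primary screen, cut at about 26% in these data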;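 also: blocked labeling of the enzyme by serine hydrolase FP-Rh probe lowers polarization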
LYPLA2 ABPP = blocks human acyl-protein thioesterase 2 in gel ABPP; rhLYPLA2 in mouse brain proteome, gel ABPP FP-Rh; AID 652029; shares compounds with LYPLA2 inh; 30% of 150 active; inhibition, % at 20 µM;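 active = inhibition of LYPLA2 enzyme probe labeling above about 50%, limit read from the data; inactive = inhibition below that limit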;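 also: loss of FP-Rh probe labeling of the LYPLA2 gel band measured as band density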
Of the large screens only hits and unclear results are named; the others gave an inactive call (follow-up assays come after a bar, where shown). In the library only some 1.8% were active in any assay of this set; here they are far more common.

Cc1ccc(-n2cc(-c3ccccc3)c3c(N4CCN(C)CC4)ncnc32)cc1	LYPLA2 inh 30 | LYPLA2 confirm inactive
COc1ccc(CN=Cc2c(O)[nH]c3ccccc23)cc1	none
COC(=O)c1c(C)[nH]c(C(=O)CN(C)CC(=O)Nc2cccc(F)c2)c1C	none (no result: Fam108B inh, GSTO1 inh)
N#CCC(=O)Nc1ccc(C(=O)OCc2ccccc2Oc2ccccc2)cc1	PME-1 inh 37.9, LYPLA2 inh 26.0 | LYPLA2 confirm inactive
COc1ccc(C(C)=O)cc1COC(=O)Cc1cc(OC)c(OC)c(OC)c1	none
N#Cc1ccc(-c2ccc(OCC(=O)NCCc3ccccc3)cc2)cc1	LYPLA2 inh 35 | LYPLA2 confirm inactive
CCOC(=O)c1ccc(NC(=S)N2CCCC2c2ccc(OC)c(OC)c2)cc1 (centres undefined)	LYPLA2 inh 30 | LYPLA2 confirm inactive
COc1ccc(NC(=O)CN2CCN(c3nc(-c4cccc(OC)c4)cs3)CC2)cc1	LYPLA2 inh 33 | LYPLA2 confirm inactive
COc1cc(/C=C2/NC(=O)N(Cc3ccccc3F)C2=O)ccc1Oc1ccc([N+](=O)[O-])cn1	LYPLA2 inh 62 | LYPLA2 confirm 72
Cc1cccc(Nc2ccc([N+](=O)[O-])cc2C(=O)O)c1	LYPLA2 inh 36 | LYPLA2 confirm 43
COC(=O)C(Nc1ccccc1Cl)(c1cc(C)c(O)c(C)c1)C(F)(F)F (centres undefined)	none
Cc1ccccc1OCC(=O)NC(=S)Nc1ccccc1N1CCN(S(C)(=O)=O)CC1	none
CCCCN1CC(=O)N2Cc3[nH]c4ccccc4c3C[C@H]2C1=O	LYPLA2 inh 39 | LYPLA2 confirm 27
CSc1cccc(CN2CCC(Oc3ccc(C(=O)N4CCCCC4)cc3)CC2)c1	LYPLA2 inh 31 | LYPLA2 confirm inactive
COc1ccc(CCNC(=O)COc2ccc(C)nc2[N+](=O)[O-])cc1	none
COC(=O)c1cn(CCC#N)nc1-c1ccc2ccccc2c1	none
Cc1ccccc1-c1nnn(Cc2cccc(S(=O)(=O)N3CCOCC3)c2)n1	none (no result: Fam108B inh, GSTO1 inh)
C=CCn1c(SCC(=O)c2ccc(O)c(O)c2)nnc1-c1cccc(C)c1	none (no result: Fam108B inh, GSTO1 inh)
Cn1nccc1C(=O)N1CCCC(N2CCN(c3cccc(C(F)(F)F)c3)CC2)C1 (centres undefined)	LYPLA2 inh 54.0 | LYPLA2 confirm 52.5 | LYPLA2 ABPP inactive
CCCCOc1ccc(CSc2nc(C)[nH]c2[N+](=O)[O-])cc1[N+](=O)[O-]	LYPLA2 inh 49.8 | LYPLA2 confirm 54.3 | LYPLA2 ABPP inactive
COc1ccc(OCCOc2ccc(S(=O)(=O)N3CCCC3)cc2[N+](=O)[O-])cc1	LYPLA2 inh 30 (no result: Fam108B inh, GSTO1 inh) | LYPLA2 confirm 30
COC(=O)C(N)Cc1ccc(O)cc1 (centres undefined)	none
O=C(c1ccc(S(=O)(=O)N2CCCC2)cc1)N1CCC(CN2C(=O)c3cccc4cccc(c34)C2=O)CC1	LYPLA2 inh 26.8 | LYPLA2 confirm inactive
C/C(=N\NC(=O)C1CC1)c1ccc(OC(F)F)cc1	none
COc1ccc(CCn2c(C)cc(C(=O)COC(=O)c3cnccn3)c2C)cc1	LYPLA2 inh 43 | LYPLA2 confirm 41
COc1ccc(N2CCN(C(=O)c3ccc(N(C)S(=O)(=O)c4ccc(OC)cc4)cc3)CC2)cc1	LYPLA2 inh 54 | LYPLA2 confirm 58 | LYPLA2 ABPP inactive
COc1cccc(OCC(O)CN2CCOCC2)c1 (centres undefined)	none
COc1cc(/C=C2/C(=O)N(c3ccc(C)c(C)c3)N=C2C)cc([N+](=O)[O-])c1O	none
Cc1nc2sc(C(c3ccc(Cl)cc3)N3CCN(c4ccccc4F)CC3)c(O)n2n1 (centres undefined)	LYPLA2 inh 29 | LYPLA2 confirm 30
O=C(COC(=O)CNC(=O)c1ccccc1)NCCc1ccccc1	none
O=[N+]([O-])c1ccc(CN2CCN(c3ccc([N+](=O)[O-])cc3)CC2)cc1	LYPLA2 inh 47.2 | LYPLA2 confirm 31.3
